Results: the supplement of paper PMC11732987, “Enantioselective OTUD7B fragment discovery through chemoproteomics screening and high-throughput optimisation” (Communications Chemistry, 2025)

Experiments:
Assay in all cases: log2 ratio of Biotin-Ahx-Ub-VS probe labelling (fragment/DMSO); higher = less target engagement (more negative = stronger competition), active = hit call of the paper (q ≤ 0.05, log2 ratio ≤ -1)
Conditions in all cases: compound concentration: 200 uM; treatment time: 3 h
USP19 = biological target: T1, USP19 (UniProt O94966)
T1 sequence (whole entry): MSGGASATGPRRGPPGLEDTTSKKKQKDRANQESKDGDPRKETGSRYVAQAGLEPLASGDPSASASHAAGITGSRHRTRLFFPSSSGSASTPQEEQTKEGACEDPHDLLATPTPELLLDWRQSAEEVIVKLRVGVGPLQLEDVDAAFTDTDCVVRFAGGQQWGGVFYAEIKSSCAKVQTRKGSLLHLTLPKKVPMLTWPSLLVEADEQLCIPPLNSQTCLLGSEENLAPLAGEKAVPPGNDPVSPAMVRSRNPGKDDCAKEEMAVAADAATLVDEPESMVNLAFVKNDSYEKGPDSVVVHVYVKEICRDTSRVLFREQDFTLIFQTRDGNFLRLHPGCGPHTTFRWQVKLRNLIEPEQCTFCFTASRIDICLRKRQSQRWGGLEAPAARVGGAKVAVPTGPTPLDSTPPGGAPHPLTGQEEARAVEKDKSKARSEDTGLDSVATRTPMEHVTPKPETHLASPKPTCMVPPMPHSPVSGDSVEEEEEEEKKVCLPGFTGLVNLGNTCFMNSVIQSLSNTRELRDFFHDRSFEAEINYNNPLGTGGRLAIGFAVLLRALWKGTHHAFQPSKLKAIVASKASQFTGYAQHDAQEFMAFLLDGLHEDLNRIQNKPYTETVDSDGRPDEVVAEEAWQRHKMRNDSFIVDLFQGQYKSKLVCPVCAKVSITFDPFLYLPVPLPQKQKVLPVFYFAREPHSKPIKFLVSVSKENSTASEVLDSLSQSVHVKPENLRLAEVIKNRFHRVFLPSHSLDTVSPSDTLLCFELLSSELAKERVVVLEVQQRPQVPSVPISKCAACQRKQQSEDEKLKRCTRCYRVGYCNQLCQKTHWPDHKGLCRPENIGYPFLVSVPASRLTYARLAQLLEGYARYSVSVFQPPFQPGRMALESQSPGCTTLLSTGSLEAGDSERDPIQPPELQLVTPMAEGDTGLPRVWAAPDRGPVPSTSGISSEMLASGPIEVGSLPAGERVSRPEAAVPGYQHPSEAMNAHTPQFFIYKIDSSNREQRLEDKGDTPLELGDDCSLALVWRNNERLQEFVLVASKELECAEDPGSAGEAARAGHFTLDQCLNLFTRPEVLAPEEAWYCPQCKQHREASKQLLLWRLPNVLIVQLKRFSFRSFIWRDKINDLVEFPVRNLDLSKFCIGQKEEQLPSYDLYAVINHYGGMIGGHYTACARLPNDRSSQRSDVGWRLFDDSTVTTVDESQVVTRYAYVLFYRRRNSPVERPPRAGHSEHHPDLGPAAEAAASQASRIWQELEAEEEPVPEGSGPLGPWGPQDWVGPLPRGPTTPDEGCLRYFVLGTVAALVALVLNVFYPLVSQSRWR
Procedure, shortened: (§1)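 HEK293T lysate in Tris/CHAPS/IGEPAL buffer with protease inhibitors (495 µg per sample) was given fragment at 200 µM or vehicle for 3 h, in triplicate. It then received Biotin-Ahx-Ub-VS at 0.5 µM final for 1 h. Labelled DUBs were NeutrAvidin-enriched, digested with LysC and trypsin, and run by diaPASEF LC-MS/MS. Values are average log2 fragment/vehicle ratios by unpaired t-test on global-median-normalised Spectronaut quantities of proteins with ≥2 unique peptides.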

USP24 = USP24 (UniProt Q9UPU5)
Procedure, shortened: as §1

USP25 = biological target: T2, USP25 (UniProt Q9UHP3)
T2 sequence (whole entry): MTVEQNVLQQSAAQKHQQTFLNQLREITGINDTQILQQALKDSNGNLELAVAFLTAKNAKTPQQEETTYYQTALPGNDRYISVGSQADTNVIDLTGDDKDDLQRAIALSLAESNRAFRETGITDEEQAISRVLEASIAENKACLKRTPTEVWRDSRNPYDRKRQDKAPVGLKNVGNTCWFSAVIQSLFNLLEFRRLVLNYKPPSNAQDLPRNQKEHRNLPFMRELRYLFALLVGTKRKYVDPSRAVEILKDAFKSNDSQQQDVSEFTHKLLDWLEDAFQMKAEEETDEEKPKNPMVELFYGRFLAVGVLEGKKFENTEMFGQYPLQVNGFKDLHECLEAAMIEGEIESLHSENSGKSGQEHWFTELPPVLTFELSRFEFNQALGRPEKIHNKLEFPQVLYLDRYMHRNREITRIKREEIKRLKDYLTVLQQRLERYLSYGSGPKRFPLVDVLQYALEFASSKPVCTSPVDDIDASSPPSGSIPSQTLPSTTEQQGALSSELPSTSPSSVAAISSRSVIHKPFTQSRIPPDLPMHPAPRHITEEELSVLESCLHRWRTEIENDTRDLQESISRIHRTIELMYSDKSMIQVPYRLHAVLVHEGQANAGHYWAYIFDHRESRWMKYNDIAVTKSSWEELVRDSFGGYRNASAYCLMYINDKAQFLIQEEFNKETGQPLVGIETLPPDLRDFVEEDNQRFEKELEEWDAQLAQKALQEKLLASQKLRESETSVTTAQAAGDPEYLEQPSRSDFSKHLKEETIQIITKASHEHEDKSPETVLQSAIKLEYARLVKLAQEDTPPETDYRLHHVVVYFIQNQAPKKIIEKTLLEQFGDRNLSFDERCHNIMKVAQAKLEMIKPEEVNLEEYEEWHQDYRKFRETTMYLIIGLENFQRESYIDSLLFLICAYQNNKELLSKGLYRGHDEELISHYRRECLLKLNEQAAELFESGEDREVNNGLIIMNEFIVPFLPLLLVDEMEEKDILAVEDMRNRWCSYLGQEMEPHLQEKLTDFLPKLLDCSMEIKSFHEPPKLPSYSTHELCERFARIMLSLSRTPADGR
Procedure, shortened: as §1

USP28 = biological target: T3, USP28 (UniProt Q96RU2)
T3 sequence (whole entry): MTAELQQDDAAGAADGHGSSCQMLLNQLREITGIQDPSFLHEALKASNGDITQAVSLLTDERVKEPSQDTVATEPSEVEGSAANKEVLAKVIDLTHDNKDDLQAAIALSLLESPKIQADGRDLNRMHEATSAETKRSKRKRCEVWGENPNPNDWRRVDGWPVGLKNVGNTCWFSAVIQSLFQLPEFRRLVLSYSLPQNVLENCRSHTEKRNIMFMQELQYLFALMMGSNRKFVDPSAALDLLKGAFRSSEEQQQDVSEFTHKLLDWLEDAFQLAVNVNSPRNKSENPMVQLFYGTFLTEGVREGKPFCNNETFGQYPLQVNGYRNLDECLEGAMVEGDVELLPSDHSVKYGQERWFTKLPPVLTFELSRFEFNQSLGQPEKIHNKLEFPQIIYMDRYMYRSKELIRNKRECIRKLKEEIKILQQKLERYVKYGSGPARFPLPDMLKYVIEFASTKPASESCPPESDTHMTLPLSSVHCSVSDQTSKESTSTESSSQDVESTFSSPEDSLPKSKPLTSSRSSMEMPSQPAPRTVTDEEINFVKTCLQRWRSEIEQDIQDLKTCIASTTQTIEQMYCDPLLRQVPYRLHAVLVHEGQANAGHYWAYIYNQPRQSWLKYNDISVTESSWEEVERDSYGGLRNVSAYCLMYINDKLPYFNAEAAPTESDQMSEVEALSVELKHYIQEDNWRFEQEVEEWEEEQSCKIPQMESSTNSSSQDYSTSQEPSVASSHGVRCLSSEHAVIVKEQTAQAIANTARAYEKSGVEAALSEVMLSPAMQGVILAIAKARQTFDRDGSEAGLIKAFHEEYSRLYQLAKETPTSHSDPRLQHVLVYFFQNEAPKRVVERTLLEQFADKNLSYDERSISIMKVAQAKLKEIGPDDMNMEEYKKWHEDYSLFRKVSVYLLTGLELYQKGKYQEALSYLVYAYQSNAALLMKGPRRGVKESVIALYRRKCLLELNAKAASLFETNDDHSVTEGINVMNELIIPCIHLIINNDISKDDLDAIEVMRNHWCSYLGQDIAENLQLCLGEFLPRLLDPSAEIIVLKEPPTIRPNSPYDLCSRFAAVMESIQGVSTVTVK
Procedure, shortened: as §1

Measured: log2 ratio of Biotin-Ahx-Ub-VS probe labelling

Chain of USP24 (Q9UPU5 whole entry): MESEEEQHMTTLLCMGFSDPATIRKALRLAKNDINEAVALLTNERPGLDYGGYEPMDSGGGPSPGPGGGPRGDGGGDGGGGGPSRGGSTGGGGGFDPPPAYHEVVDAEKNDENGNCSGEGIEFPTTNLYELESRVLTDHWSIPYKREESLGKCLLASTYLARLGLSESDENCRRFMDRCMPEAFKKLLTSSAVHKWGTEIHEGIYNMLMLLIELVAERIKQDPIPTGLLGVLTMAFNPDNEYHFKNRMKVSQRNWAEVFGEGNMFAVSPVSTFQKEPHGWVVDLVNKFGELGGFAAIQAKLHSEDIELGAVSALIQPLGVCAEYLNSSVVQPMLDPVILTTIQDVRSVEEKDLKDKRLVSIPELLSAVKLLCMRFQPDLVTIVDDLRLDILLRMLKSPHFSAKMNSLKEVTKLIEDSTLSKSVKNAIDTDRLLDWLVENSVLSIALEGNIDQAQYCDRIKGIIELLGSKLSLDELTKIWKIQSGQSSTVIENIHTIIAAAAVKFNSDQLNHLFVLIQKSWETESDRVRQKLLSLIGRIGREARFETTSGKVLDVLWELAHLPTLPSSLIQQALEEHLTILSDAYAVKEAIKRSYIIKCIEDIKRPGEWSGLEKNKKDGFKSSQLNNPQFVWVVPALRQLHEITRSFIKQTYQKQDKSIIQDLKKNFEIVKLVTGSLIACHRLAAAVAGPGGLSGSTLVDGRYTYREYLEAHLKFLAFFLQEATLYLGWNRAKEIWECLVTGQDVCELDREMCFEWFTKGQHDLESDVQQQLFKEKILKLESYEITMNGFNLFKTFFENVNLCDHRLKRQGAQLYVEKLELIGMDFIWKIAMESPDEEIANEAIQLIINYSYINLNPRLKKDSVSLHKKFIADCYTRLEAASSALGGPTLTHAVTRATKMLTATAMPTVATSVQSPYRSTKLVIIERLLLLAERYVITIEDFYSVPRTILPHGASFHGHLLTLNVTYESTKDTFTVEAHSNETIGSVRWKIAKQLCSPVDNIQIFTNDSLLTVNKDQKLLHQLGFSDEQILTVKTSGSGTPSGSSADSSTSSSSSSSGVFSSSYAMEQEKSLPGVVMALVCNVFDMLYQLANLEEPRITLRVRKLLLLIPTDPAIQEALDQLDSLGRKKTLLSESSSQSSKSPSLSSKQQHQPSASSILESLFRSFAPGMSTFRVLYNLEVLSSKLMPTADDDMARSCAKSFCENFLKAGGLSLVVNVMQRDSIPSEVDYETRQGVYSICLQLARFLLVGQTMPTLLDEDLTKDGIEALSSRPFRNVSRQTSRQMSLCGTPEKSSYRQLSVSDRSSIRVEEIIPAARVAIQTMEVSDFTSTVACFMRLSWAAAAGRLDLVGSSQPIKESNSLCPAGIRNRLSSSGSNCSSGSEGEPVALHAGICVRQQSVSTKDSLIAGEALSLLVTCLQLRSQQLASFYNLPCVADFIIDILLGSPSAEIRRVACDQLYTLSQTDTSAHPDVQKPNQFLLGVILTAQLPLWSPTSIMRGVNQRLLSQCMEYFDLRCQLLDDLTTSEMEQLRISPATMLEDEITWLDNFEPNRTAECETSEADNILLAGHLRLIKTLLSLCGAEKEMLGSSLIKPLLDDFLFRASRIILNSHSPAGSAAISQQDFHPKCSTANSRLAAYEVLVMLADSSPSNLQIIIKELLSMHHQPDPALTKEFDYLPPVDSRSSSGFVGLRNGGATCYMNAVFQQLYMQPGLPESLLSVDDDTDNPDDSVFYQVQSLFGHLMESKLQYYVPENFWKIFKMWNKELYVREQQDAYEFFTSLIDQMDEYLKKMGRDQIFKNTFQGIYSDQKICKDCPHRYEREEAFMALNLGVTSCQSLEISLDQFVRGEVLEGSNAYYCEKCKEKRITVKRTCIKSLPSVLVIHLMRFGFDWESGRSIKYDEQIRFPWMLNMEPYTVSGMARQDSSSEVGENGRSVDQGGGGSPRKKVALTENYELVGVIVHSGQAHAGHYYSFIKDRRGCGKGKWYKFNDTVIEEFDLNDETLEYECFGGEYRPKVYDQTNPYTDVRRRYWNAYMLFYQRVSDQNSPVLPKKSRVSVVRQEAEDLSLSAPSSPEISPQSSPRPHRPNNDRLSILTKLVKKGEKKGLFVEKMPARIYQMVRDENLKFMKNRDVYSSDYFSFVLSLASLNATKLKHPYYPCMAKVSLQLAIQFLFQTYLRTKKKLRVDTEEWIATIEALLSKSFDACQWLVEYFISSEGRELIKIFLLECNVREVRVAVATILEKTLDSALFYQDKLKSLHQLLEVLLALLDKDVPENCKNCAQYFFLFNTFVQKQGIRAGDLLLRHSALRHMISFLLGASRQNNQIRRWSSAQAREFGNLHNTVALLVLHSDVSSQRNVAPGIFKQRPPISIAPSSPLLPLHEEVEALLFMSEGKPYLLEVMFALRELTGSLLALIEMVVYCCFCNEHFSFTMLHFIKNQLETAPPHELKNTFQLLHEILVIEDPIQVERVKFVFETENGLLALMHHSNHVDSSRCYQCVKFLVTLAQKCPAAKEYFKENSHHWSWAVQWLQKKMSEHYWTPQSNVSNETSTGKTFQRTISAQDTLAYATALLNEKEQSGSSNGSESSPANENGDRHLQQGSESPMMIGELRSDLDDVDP

Cc1ccc(CC(NC(=O)CCl)c2ccccn2)cc1.Cl (centres undefined)
inactive: USP19 0.168 | USP24 -0.13 | USP25 -0.098 | USP28 -0.126
